The campaign covered roughly 4,100 compounds. About 1,600 (39%) were called active. Inconclusive results (about 25%) are left out. Calls follow the shape of the dose curve; as a rule, active = well fitted inhibition curve with a large enough effect; inconclusive = small, poorly fitted or top-dose-only effect; inactive = no such curve, though single readings can be large or run the other way. The list shows a part of the results. A call without a number means that no potency is given here.
test: qHTS Validation assay for Inhibitors of Plasmodium falciparum Dd2 growth in vitro; also: nearly all actives have a fitted effect of over 70% in size; settings: P. falciparum Dd2 in RBCs, SYBR Green growth, 72 h; series mostly up to 28.7 µM
In short: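 P. falciparum Dd2-infected red blood cells (2.5% hematocrit, 0.3% parasitemia) grown 72 h at 37 °C under 5% O2 with compounds in a titration, 29 uM to 0.5 nM final. Growth read as SYBR Green-1 fluorescence after ~16 h lysis; artesunate 300 nM as positive control.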
Potency is read from the fitted curve at half-maximal effect.

| Compound | Potency |
| --- | --- |
| CCOC(=O)c1ccccc1NC1c2ccccc2C(=O)N1C1CCN(C(=O)OCC)CC1 (centres undefined) | 13300 nM (active) |
| O=C1NCN(c2ccccc2)C12CCN(CCCC(c1ccc(F)cc1)c1ccc(F)cc1)CC2 | 5310 nM (active) |
| COc1cccc(CNC(=O)CSc2n[nH]c(-c3ccccc3Cl)n2)c1OC | inactive |
| CCC(C)NC(=O)CSc1nc2cc3c(cc2c(=O)n1CCCC(=O)NCc1ccc2c(c1)OCO2)OCO3 (centres undefined) | inactive |
| COC(C)c1ccc(-c2cc(C(=O)O)cc(S(=O)(=O)NC(C)C)c2)cc1 (centres undefined) | inactive |
| O=C(Nc1ccc(S(=O)(=O)N2CCOCC2)cc1)c1cc(-c2cc(Cl)ccc2O)n[nH]1 | 2660 nM (active) |
| O=C1CO[C@H]2CCN(Cc3ccc(O)cc3)CC[C@@H]2N1c1ccccc1 | inactive |
| CCN(CC)CCCC(C)Nc1cc(/C=C/c2ccccc2Cl)nc2cc(Cl)ccc12 (centres undefined) | 842 nM (active) |
| O=C(Cc1cccc(F)c1)N1CCC(Oc2ccccc2-c2nc(C3CC3)no2)C1 (centres undefined) | inactive |
| CCn1nccc1C(=O)N1CCCC(n2cc(-c3nc(-c4ccccc4)no3)nn2)C1 (centres undefined) | inactive |
| COC(=O)C1=C(C)NC(C)=C(C(=O)OCCCN2CCC(c3ccccc3)(c3ccccc3)CC2)C1c1cccc([N+](=O)[O-])c1 (centres undefined) | 2990 nM (active) |
| CC(=O)c1cccc(N(C(=O)Cn2nnc3ccccc32)C(C(=O)NCc2ccccc2)c2ccc(F)cc2)c1 (centres undefined) | inactive |
| Cc1oc2ccc(O)c(CN3CCCC(C)C3)c2c1C(=O)Nc1ccccc1 (centres undefined) | 2110 nM (active) |
| CC(C)c1noc(-c2cn(C3CCCN(C(=O)c4ccc(N(C)C)cc4)C3)nn2)n1 (centres undefined) | inactive |
| COc1ccc(OC)c(C2CCN(c3ncncn3)C2)c1 (centres undefined) | inactive |
| CCOC(=O)c1ccc(NC(=O)Cn2c(-c3cnccn3)nc(C)c(CCO)c2=O)cc1 | inactive |
| COc1ccc(-c2c3c(nc4sc(C(=O)Nc5ccc(Cl)cc5)c(N)c24)CC(C)(C)CC3=O)cc1 | 376 nM (active) |

| Compound | Potency |
| --- | --- |
| COc1ccc(NC(=O)c2c(C)oc3ccc(O)c(CN4CCCCCC4)c23)cc1Cl | 1880 nM (active) |
| CC(Oc1ccccc1)C(=O)NC1CCN(c2cc(C(F)(F)F)ncn2)CC1 (centres undefined) | inactive |
| O=C(Nc1cccc(C(F)(F)F)c1)C1CCN(S(=O)(=O)c2cccc3nsnc23)CC1 | inactive |
| Nc1nonc1-n1nnc(C(=O)N/N=C/c2cccs2)c1-c1ccc2c(c1)OCO2 | 1680 nM (active) |
| CCOC(=O)c1c(C)[nH]c(C(=O)OCc2c(C)noc2C)c1C | inactive |
| COc1ccc(NC(=O)c2sc3nc4c(c(-c5ccc(OC)cc5)c3c2N)C(=O)CC(C)(C)C4)cc1 | 1880 nM (active) |
| CCCCCCCNC(=O)C1(CC2CC(c3ccc(Cl)cc3)=NO2)CCN(C(=O)c2cc(OCC)c(OCC)c(OCC)c2)CC1 (centres undefined) | 3350 nM (active) |
| COCc1noc(CC2CCOC3(CCN(C(=O)c4c[nH]c5ccccc45)CC3)C2)n1 (centres undefined) | inactive |
| COc1ccc(CNC(=O)CCCn2c(=O)c3cccn3c3ccc(F)cc32)cc1OC | inactive |
| COc1ccccc1-c1cc(C(=O)N2CCN(S(=O)(=O)c3ccc(C)cc3)CC2)[nH]n1 | 7500 nM (active) |
| CCOC(=O)C1(Cc2ccccc2Cl)CCNCC1 | 2660 nM (active) |
| Cc1cccc(OCCc2noc(C3CCN(C(=O)c4n[nH]c(=O)c5ccccc45)C3)n2)c1 (centres undefined) | inactive |
| Fc1ccccc1Cn1nnc2c(-n3ccnc3)ncnc21 | inactive |
| OC(CNC1CCCc2ccccc21)COc1c(Cl)cccc1Cl (centres undefined) | 1680 nM (active) |
| COc1ccc(OC)c(NC(=O)c2cc(-c3cc(Cl)ccc3O)n[nH]2)c1 | 4730 nM (active) |
| CCCCSc1nnc2c(n1)OC(C)N(C(C)=O)c1ccccc1-2 (centres undefined) | inactive |
| Cc1ccc(-n2nc3c(c2NC(=O)C(C)C)CS(=O)(=O)C3)c(C)c1 | inactive |
